Results as given in PubChem BioAssay AID1159580 (chemical genetic matrix, 2015).
About 2,000 (36%) of roughly 5,500 compounds were called active. Roughly 18% stayed inconclusive and do not appear here. Cut-off read from the data, not from the text of the source: active = normalized growth mostly below about 0.91 (no sharp cut-off); inconclusive = no clear call, values can overlap the other calls; inactive = mostly above about 0.92. The list shows a part of the results.

Assay: chemical genetic growth profiling, strain panel (AID 1159580);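 note: tested at 20 µM; growth read once vehicle control cultures reached saturation at 30 °C; 1 = growth at the plate median or of vehicle wells; lower values mean less growth of the strain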
Details: S. cerevisiae deletion strains, growth OD

Measured: normalized growth

CC(N)=NCCCC[C@@H](N)C(=O)O
inactive: locus YAL013W, strain DEP1, active compounds read low 1.01 | locus YAL040C, strain CLN3, active compounds read low 0.998 | locus YCL061C, strain MRC1 (second series), active compounds read low 1.01 | locus YDR150W, strain NUM1, active compounds read low 1 | locus YDR363W, strain ESC2, active compounds read low 1.01 | locus YER002W, strain NOP16, active compounds read low 0.994 | locus YJR075W, strain HOC1, active compounds read low 1 | locus YMR263W, strain SAP30, active compounds read low 1.01 | locus YNL128W, strain TEP1, active compounds read low 1.02 | locus YNL175C, strain NOP13, active compounds read low 1 | locus YNL197C, strain WHI3, active compounds read low 1.01 | locus YNL224C, strain SQS1, active compounds read low 1.01 | locus YNL322C, strain KRE1, active compounds read low 1.02 | locus YOR083W, strain WHI5 (second series), active compounds read low 1.01 | locus YPL055C, strain LGE1, active compounds read low 1
